# Data reported in PubChem BioAssay (Tox21).
# Values without a mark were called inactive. Results filed as inconclusive are left out. Entries that show only a call come without a potency. Calls of active or inactive are those of the source. Unless noted, the call rests on the fitted dose curve.
# Legend:
# [1] = Nuclear factor erythroid 2-related factor 2/antioxidant responsive element (Nrf2/ARE) small molecule agonists: qHTS cell viability counter screen in human keratinocytes (AID 1919968; active means well fitted curve in the direction sought with a large enough effect in the repeat runs; an effect the other way counts as inactive or inconclusive; further: nearly all actives have a fitted effect of over 55% in size)
# How it was run: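 Viability counter-screen: KeratinoSens reporter cells, DMSO-delivered compounds, 23 h at 37 C, CellTiter-Fluor fluorescence.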
# [2] = Nuclear factor erythroid 2-related factor 2/antioxidant responsive element (Nrf2/ARE) small molecule agonists: luciferase reporter gene qHTS assay in human keratinocytes (AID 1919969); further: nearly all actives have a fitted effect of over 35% in size; further: potency means the concentration at half of the fitted maximal effect
# [3] = molecular target: Gonadotropin-releasing hormone receptor (Homo sapiens) (UniProt P30968); assay: Human gonadotropin-releasing hormone receptor (GnRHR) small molecule agonists, calcium flux assay in GnRHR-HEK293 cells (AID 1920063); further: nearly all actives have a fitted effect of over 35% in size
# Chain of Gonadotropin-releasing hormone receptor (Homo sapiens) (P30968 whole entry, looked up): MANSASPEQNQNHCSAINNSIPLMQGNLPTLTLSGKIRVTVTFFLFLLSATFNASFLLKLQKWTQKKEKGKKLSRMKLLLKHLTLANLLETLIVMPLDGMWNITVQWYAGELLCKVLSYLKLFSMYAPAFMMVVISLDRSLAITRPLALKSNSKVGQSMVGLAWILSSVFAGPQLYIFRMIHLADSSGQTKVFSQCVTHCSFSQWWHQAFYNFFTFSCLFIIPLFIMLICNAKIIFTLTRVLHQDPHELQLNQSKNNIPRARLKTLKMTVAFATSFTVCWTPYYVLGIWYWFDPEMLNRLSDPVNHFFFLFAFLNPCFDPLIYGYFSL
# How it was run: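 Tox21-format agonist screen using human GnRHR-expressing HEK293 cells and a fluorescent calcium dye; kinetic 3-min fluorescence reading after compound addition, 15-point concentration series run in triplicate.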
# [4] = molecular target: KiSS-1 receptor (Homo sapiens) (UniProt Q969F8); assay: Human kisspeptin (KISS1R) small molecule agonists, calcium flux assay in KISS1R-HEK293 cells (AID 1920064; active means well fitted curve in the direction sought with a large enough effect in the repeat runs; an effect the other way counts as inactive or inconclusive)
# Chain of KiSS-1 receptor (Homo sapiens) (Q969F8 whole entry, looked up): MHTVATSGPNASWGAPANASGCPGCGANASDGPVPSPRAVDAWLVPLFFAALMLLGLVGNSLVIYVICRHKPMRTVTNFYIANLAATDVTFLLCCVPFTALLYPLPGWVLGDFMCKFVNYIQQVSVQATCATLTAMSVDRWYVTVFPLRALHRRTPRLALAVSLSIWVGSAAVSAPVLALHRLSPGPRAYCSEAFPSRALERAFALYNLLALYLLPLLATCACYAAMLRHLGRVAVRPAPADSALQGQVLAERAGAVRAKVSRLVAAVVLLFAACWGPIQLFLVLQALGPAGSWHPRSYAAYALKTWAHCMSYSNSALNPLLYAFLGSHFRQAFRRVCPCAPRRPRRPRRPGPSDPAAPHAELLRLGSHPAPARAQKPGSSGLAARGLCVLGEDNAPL
# How it was run: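 Intracellular calcium mobilization in KISS1R-HEK293 cells was recorded by fluorescence (Ex/Em 480/540) for 3 min following compound addition to cells pre-loaded 1 h with calcium dye.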
# [5] = p53 small molecule agonists, cell-based qHTS assay with human liver microsomes: qHTS cell viability counter screen (AID 1963579); further: nearly all actives have a fitted effect of over 45% in size; further: potency means the concentration at half of the fitted maximal effect
# How it was run: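 Cells carrying the p53 response-element beta-lactamase reporter are treated for 16 h at 37 C with test compounds in the presence of human liver microsomes and NADPH (both 0.5 mg/mL final); ATP-based CellTiter-Glo luminescence then reports viability.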
# [6] = p53 small molecule agonists, cell-based qHTS assay with rat liver microsomes: qHTS cell viability counter screen (AID 1963580); further: nearly all actives have a fitted effect of over 45% in size
# How it was run: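 Intracellular ATP, by CellTiter-Glo luminescence, defines viability. HCT-116 p53RE-bla cells, 4,000 per well, were compound-treated in the presence of rat liver microsomes and NADPH for 16 h at 37 C.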
# [7] = p53 small molecule agonists, cell-based qHTS assay: qHTS cell viability counter screen (AID 1963581); further: nearly all actives have a fitted effect of over 45% in size; further: potency means the concentration at half of the fitted maximal effect
# How it was run: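 Compounds are pinned onto HCT-116 p53RE-bla cells and left 16 h at 37 C. Following the reporter FRET read, ATP is quantified by CellTiter-Glo luminescence after 30 min at room temperature.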
# [8] = molecular target: 5-hydroxytryptamine receptor 2A (Homo sapiens) (UniProt P28223); assay: 5-hydroxytryptamine receptor 2A (HTR2A) small molecule antagonists, cell-based qHTS assay (AID 1963586); further: nearly all actives have a fitted effect of over 45% in size
# Chain of 5-hydroxytryptamine receptor 2A (Homo sapiens) (P28223 whole entry, looked up): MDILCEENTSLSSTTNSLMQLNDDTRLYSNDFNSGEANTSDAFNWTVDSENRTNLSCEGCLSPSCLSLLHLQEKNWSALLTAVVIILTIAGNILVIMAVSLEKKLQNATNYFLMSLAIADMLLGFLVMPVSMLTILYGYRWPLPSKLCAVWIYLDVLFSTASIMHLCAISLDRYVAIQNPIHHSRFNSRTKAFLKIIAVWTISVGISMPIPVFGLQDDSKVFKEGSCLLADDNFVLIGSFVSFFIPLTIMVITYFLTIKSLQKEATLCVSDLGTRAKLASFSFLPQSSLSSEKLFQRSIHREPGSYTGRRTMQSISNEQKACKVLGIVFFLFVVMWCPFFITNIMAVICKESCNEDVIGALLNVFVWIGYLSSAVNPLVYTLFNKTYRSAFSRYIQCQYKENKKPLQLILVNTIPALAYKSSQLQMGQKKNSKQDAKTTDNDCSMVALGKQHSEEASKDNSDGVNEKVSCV
# How it was run: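 Antagonist-mode intracellular calcium assay: DOI (4 nM) added after 5 min compound pre-incubation at room temperature to dye-loaded HTR2A-CHO cells. Fluorescence followed for 3 min, sampled every second.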
# [9] = molecular target: 5-hydroxytryptamine receptor 2A (Homo sapiens) (UniProt P28223); assay: 5-hydroxytryptamine receptor 2A (HTR2A) small molecule agonists, cell-based qHTS assay (AID 1963587); further: nearly all actives have a fitted effect of over 30% in size
# How it was run: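 Kinetic calcium-flux fluorescence (2 min, 1 sec intervals) after compound addition in agonist mode. HTR2A-CHO cells were cultured 18 h, then dye-loaded 1 h at 37 C.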
# [10] = molecular target: Muscarinic acetylcholine receptor M1 (Homo sapiens) (UniProt P11229); assay: Cholinergic receptor muscarinic 1 (CHRM1) small molecule antagonists, cell-based qHTS assay (AID 1963588); further: nearly all actives have a fitted effect of over 40% in size
# Chain of Muscarinic acetylcholine receptor M1 (Homo sapiens) (P11229 whole entry, looked up): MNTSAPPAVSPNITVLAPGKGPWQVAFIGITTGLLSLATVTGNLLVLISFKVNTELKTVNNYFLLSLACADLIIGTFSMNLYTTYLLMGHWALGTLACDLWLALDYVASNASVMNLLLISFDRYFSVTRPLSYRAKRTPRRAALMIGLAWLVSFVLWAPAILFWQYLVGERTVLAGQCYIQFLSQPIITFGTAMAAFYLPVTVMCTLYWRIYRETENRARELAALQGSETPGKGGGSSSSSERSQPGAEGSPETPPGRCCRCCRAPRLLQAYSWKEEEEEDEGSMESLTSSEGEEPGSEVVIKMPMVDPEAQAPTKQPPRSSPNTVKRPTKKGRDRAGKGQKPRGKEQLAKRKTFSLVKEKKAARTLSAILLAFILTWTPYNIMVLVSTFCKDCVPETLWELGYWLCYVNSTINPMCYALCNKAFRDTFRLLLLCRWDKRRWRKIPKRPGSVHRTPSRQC
# How it was run: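 CHRM1-CHO calcium-flux assay, antagonist mode. Cells were seeded 18 h, dye-loaded 1 h at 37 C and given compound for 5 min at RT, then acetylcholine was added at 50nM. FDSS fluorescence was read 3 min; 15 concentrations, three runs.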
# [11] = molecular target: Muscarinic acetylcholine receptor M1 (Homo sapiens) (UniProt P11229); assay: Cholinergic receptor muscarinic 1 (CHRM1) small molecule agonists, cell-based qHTS assay (AID 1963589); further: nearly all actives have a fitted effect of over 35% in size
# How it was run: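 Stable CHRM1-CHO cells (human receptor) were incubated 18 h, dye-loaded for 1 h at 37 C and exposed to test compounds for agonist activity, with calcium-dependent fluorescence followed kinetically.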
# [12] = cAMP Responsive Elements (CRE) small molecule agonists, cell-based qHTS assay (AID 1963590)
# How it was run: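 FRET-based beta-lactamase readout (LiveBLAzer B/G, 2 h RT) quantified CRE activation in HEK 293T CRE-bla cells after 3 h treatment with DMSO-dissolved compounds.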
# [13] = cAMP Responsive Elements (CRE) small molecule antagonists, cell-based qHTS assay (AID 1963591; active means well fitted inhibition curve with a large enough effect in the signal ratio in the repeat runs, not every such curve was filed as active; the % refers to the signal ratio)
# How it was run: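 qHTS in CRE-bla HEK 293T cells: compound in DMSO, then 0.25 uM NKH477 (final), 3 h at 37 °C/5% CO2; beta-lactamase FRET read-out after 2 h substrate incubation.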
# [14] = molecular target: Beta-2 adrenergic receptor (Homo sapiens) (UniProt P07550); assay: Adrenergic beta2 receptor (ADRB2) small molecule antagonists, cell-based qHTS assay (AID 1963592); further: series mostly up to about 92 µM; nearly all actives have a fitted effect of over 50% in size
# Chain of Beta-2 adrenergic receptor (Homo sapiens) (P07550 whole entry, looked up): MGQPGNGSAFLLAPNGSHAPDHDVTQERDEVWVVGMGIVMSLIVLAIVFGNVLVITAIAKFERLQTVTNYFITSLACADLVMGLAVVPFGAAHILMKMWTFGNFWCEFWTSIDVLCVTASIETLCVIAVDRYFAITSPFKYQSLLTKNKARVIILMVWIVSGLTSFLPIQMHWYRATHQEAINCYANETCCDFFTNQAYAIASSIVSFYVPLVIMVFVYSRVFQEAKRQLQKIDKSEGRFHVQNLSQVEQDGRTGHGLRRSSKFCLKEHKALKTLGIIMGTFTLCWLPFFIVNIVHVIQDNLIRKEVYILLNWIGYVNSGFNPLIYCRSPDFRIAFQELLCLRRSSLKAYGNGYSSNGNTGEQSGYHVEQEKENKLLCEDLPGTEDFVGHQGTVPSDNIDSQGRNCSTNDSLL
# How it was run: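 Cells (CHO, stable ADRB2 overexpression) incubated 18-20hr at 37C; compounds added from DMSO; agonist mix (1nM isoproterenol, 100uM IBMX, 25uM Ro-20-1724) added; 0.5hr RT; d2-cAMP and anti-cAMP-cryptate added; 1hr RT; 665/615 nm read.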
# [15] = molecular target: Beta-2 adrenergic receptor (Homo sapiens) (UniProt P07550); assay: Adrenergic beta2 receptor (ADRB2) small molecule agonists, cell-based qHTS assay (AID 1963593);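 further: CHO cells stably overexpressing human ADRB2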
# How it was run: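 CHO cells stably over-expressing ADRB2 were plated overnight at 37C, then dosed with compounds plus a stimulation mix containing 100uM IBMX and 25uM Ro-20-1724 for 0.5hr at room temperature. cAMP was measured by HTRF competition, 1hr.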
# [16] = molecular target: D(2) dopamine receptor (Homo sapiens) (UniProt P14416); assay: Dopamine D2 receptor (DRD2) small molecule agonists, cell-based qHTS assay (AID 1963594); further: nearly all actives have a fitted effect of over 35% in size
# Chain of D(2) dopamine receptor (Homo sapiens) (P14416 whole entry, looked up): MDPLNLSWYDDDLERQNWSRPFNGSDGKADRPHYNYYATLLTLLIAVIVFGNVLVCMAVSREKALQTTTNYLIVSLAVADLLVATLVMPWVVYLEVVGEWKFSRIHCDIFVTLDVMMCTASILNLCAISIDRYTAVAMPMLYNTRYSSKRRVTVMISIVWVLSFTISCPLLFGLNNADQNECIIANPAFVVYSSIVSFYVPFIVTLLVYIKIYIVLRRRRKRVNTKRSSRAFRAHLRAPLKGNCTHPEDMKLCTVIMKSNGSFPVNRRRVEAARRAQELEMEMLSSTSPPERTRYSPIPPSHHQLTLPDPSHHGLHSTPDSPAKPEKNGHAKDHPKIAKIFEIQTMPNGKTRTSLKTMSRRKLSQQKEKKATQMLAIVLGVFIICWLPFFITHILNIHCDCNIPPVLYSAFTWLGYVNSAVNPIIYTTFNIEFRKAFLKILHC
# How it was run: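 cAMP accumulation in DRD2-HEK293 cells measured by HTRF after 1 h detection; compounds added 10 min before NKH477 (200nM […]) forskolin-analogue stimulation, 30 min at room temperature, with Ro20-1724 present at 0.1 mM final.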
# [17] = molecular target: D(2) dopamine receptor (Homo sapiens) (UniProt P14416); assay: Dopamine D2 receptor (DRD2) small molecule antagonists, cell-based qHTS assay (AID 1963595; active means well fitted inhibition curve with a large enough effect in the signal ratio in the repeat runs, with a control signal flat; the % refers to the signal ratio)
# How it was run: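 DRD2-HEK293; 0.1 mM Ro20-1724; cpd 10 min RT; NKH477 200 nM + quinpirole 12 nM, 30 min RT; HTRF cAMP (cAMP-d2/anti-cAMP cryptate), 665/620 nm ratio after 1 h.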
# [18] = G protein-coupled receptor (GPCR) small molecule agonists, calcium flux assay: HEK293 wild type cell line counter screen (AID 1920065)
# How it was run: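 In this agonist-mode screen, ATP is the positive control and DMSO the vehicle. Cells grow 18 h before a 1 h dye incubation at 37 C; signal is taken at Ex/Em 480/540 over 3 min.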
# [19] = p53 small molecule agonists, cell-based qHTS assay with rat liver microsomes (AID 1963578)
# How it was run: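 Read-out is beta-lactamase reporter fluorescence (LiveBLAzer, 2 h, room temperature, dark) in p53RE-bla cells treated 16 h at 37 C with compound, rat liver microsomes and NADPH, both 0.5 mg/mL final.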
# [20] = p53 small molecule agonists, cell-based qHTS assay (AID 1963582; active means well fitted activation curve with a large enough effect in the signal ratio in the repeat runs, not every such curve was filed as active; the % refers to the signal ratio)
# How it was run: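 Agonist activity was scored from beta-lactamase FRET fluorescence in p53RE-bla cells treated 16 h at 37 C with compounds in DMSO, substrate incubation being 2 h at room temperature.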
SMILES,Potency [1],Potency [2],Potency [3],Potency [4],Potency [5],Potency [6],Potency [7],Potency [8],Potency [9],Potency [10],Potency [11],Potency [12],Potency [13],Potency [14],Potency [15],Potency [16],Potency [17],Potency [18],Potency [19],Potency [20]
O=C(NN1CCCC1)NS(=O)(=O)c1ccc(Cl)cc1,inactive,inactive,inactive,inactive,inactive,inactive,inactive,inactive,inactive,inactive,inactive,inactive,inactive,inactive,inactive,,,,,
O=C(O)Cc1cc(I)c(Oc2cc(I)c(O)c(I)c2)c(I)c1,inactive,30 µM (active),inactive,inactive,17.9 µM (active),inactive,22.5 µM (active),,,inactive,inactive,,,inactive,,inactive,inactive,,,
CCCCCCCC/C=C\CCCCCCCC(=O)OC(CO)CO,inactive,34.4 µM (active),inactive,inactive,inactive,inactive,inactive,inactive,inactive,inactive,inactive,inactive,inactive,inactive,inactive,,,,,
C=COCCOCCOC=C,inactive,inactive,inactive,,inactive,inactive,inactive,inactive,inactive,inactive,inactive,inactive,inactive,inactive,inactive,inactive,inactive,inactive,inactive,inactive
CN1C(C(=O)Nc2ccccn2)=C(O)c2sccc2S1(=O)=O,inactive,inactive,inactive,inactive,inactive,inactive,inactive,,,,,inactive,inactive,inactive,inactive,inactive,inactive,,,
CCCC(=O)OC/C=C(\C)CCC=C(C)C,inactive,inactive,inactive,inactive,inactive,,inactive,inactive,inactive,inactive,inactive,inactive,inactive,inactive,,inactive,inactive,,,
COC(Cc1ccccc1)OC,inactive,inactive,inactive,inactive,inactive,inactive,inactive,inactive,inactive,inactive,inactive,inactive,inactive,inactive,inactive,,inactive,,,
CC(=O)OC(C)OC(=O)C(C)c1ccc(-c2ccccc2)c(F)c1 (stereo not drawn),inactive,inactive,inactive,inactive,,inactive,inactive,inactive,inactive,inactive,inactive,,,inactive,,inactive,inactive,,,
